Measurements taken from the supplement of paper PMC6555819.

What follows are sequences tested on VDR:RXRa (NR concentration 270 nM, RXRa partner concentration 90 nM) (assay: PBM binding z-score (relative to random genomic background probes); higher = stronger binding; sequences stand for … in GC…GCGATTGACAGCGTAGAATGAAGG).
Description: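 Protein-binding microarray (Agilent 4x180K custom design, double-stranded 60-nt probes: 5' GC cap, 34-nt variable region, 24-nt constant primer region; full probe sequence given). Purified or IVT nuclear receptor:RXRα heterodimers (3:1 NR:RXRα, mostly 270:90 nM) or homodimers were incubated for 1 h in PBS with 2% milk and no ligand, then detected with Alexa488 antibodies. Fluorescence from o1-orientation probes (~5 replicates averaged) was converted to z-scores against 500 random hg19 background probes. Variable regions are seed direct-repeat (DR0–DR5) sites, all their single-nucleotide variants and half-site ablations.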

First: CAAACTAGGTCAAGGTCGAAGTCGGTTTGTGCCA
Second: CTCGAAATGTCGGTTGAGGTGAGTATACGGATAA
The PBM binding z-score of the first is higher: 3.27 for the first, -0.148 for the second.

Going from TCTATTAGTTCATTAGGGCAACCGAAACAGCGGA to GCTAGTTGGTCAGTAAAAGGTCACACATCGGTCG, the PBM binding z-score rises from 2.2 to 3.96.

Going from CCAGACAGGTGTAAGGTAACTCAGTCTGGTACGC to GCTCGGCGGACAAGGTCAGAGCTTTGTCCGTAGA, the PBM binding z-score rises from 0.0147 to 0.376.

Going from TCTGCTAGGTCAGTTGGACAGCTAACGAGCTGCC to CATACAGGGTCAGTTAGGCCAGAGTAGGGACGGC, the PBM binding z-score rises from -0.155 to 3.05.

Going from TCATATAGGTAAACTGGTGAAAGTCCGTAAGTTA to GCTTACGGGTCAAAGCTTATAGCATGAATAGAAT, the PBM binding z-score rises from 0.597 to 3.36.

First: ATATGTAGGTTAGCTGGGGTCATTCTGACTAGGC
Second: CCTTCCGGGTCACTGACAGGTTATAGCATTTGGA
The PBM binding z-score of the first is higher: 6.29 for the first, 3.83 for the second.

First: GCTAGTTGGTCAGTAAGAGGTCACACACCGGTCG
Second: TCTATAAGTTGAAGGGCAACCGACGAGTCCGTTT
The PBM binding z-score of the first is higher: 4.12 for the first, 1.07 for the second.

First: TCATATAGGTACTACAGGTGAAAGTCGGCATCTA
Second: AGAACGAGGGCAATGAGTTGATAGGACGGGTGGC
The PBM binding z-score of the first is lower: 0.876 for the first, 5.22 for the second.

Going from AGTCAAAGTTCAGGTCGAGGTAACGTAAAGCACG to CCTATTAGTTGACCCTAAGGGCAACCGAAGCTCG, the PBM binding z-score rises from 3.41 to 3.74.

Compared with TCTCCGAGGACACGAAGGTCAGAGCTTTCCAGAG, ATATGTAGGTAATCGGGTCATTCAGTTTGCGCAT is higher in PBM binding z-score: 2.69 for the first, 4.7 for the second.

First: TAGCCTAGGTCAGATCGGACCAGTATACGCTATA
Second: GCAGACAGGTGAAACGCAGGTAACTCATGGTGGC
The PBM binding z-score of the first is higher: 0.34 for the first, -0.567 for the second.

First: AGTCAAAGTTCAGGACGAGGTAACTTAAAGCACG
Second: AGAACGAGCGCAATGAGTTGATAGCACGGGTGGC
The PBM binding z-score of the first is higher: 3.1 for the first, -0.0491 for the second.

First: CAGCCTAGGTCTGGGCCAGTATAGGAGGAACGTT
Second: CCAAACAGGTGAAAGGTAACTCAGTCTGGTACGC
The PBM binding z-score of the first is lower: -0.828 for the first, 0.991 for the second.

Compared with GCAGACAGGTGAAACGCACGTAACTCAGGGTGGC, GCGACTGGGGCATCAGCAGGTTAACATAACTTAA is higher in PBM binding z-score: -0.568 for the first, 0.126 for the second.

Going from TATACCGGGTCAAAGGCCAGAGTACGAATGTCGA to CATACAGGGTCAGCTAGGCTAGAGTAGGGACGGC, the PBM binding z-score falls from 3.9 to 3.

Going from ATCTCTAGGTAACCCAGTTCAGTGAATGCCGAAC to GGAACGAGGGCCAAGTTGATAGCATCTGTCGACG, the PBM binding z-score falls from 2.74 to -0.379.

Going from ATCGAAAGATCGAGGTGAGTATAGAGAAAGGGAA to TCATACAGGTAAATGCTAGGTGAAAGTCCGATCT, the PBM binding z-score rises from -0.327 to 0.69.

Compared with TCTGATAGGTCAGTTGGTCAGCTAACGAGCTGCC, CGCCCAAGGTCAATGCTAGGTCAGTGAAAGCATT is higher in PBM binding z-score: 0.777 for the first, 4.59 for the second.

First: TCTGCTAGGTCAACGATGGTCAGCTAGTCTGCTA
Second: CGGACTAGGTCAAGGACAGTGAATCTCCGCACGC
The PBM binding z-score of the first is higher: 1.43 for the first, 0.867 for the second.

Compared with TCTTGTAGCTCAAGCAGGTTAAGAAAGCCTGAGT, TCAGACAGATGAAGGTAACTCAGGTACGCAGTCG is higher in PBM binding z-score: -0.0447 for the first, 0.608 for the second.
